PMC11062922 (Nature Chemical Biology, 2023)
Read-outs that look alike come from different tables or passages of the source.

Tests used:
[1] = tested on: EGFR; set-up: species or system human, MV4-11 + K-562 + COLO205 + SK-N-BE2 + OVCAR-8; details: read-out: apparent Kd; compound concentrations: 100 nM and 1000 nM (sheet 'Samples'), CATDS: 0.31081219561231099; n = 1
[2] = tested on: EPHA1; set-up: species or system human, MV4-11 + K-562 + COLO205 + SK-N-BE2 + OVCAR-8; details: read-out: apparent Kd; compound concentrations: 100 nM and 1000 nM (sheet 'Samples'), CATDS: 8.4373240562764601E-2; n = 1
[3] = tested on: EPHB4; set-up: species or system human, MV4-11 + K-562 + COLO205 + SK-N-BE2 + OVCAR-8; details: read-out: apparent Kd; compound concentrations: 100 nM and 1000 nM (sheet 'Samples'), CATDS: 9.3319537671251104E-2; n = 1
[4] = tested on: GAK; set-up: species or system human, MV4-11 + K-562 + COLO205 + SK-N-BE2 + OVCAR-8; details: read-out: apparent Kd, n = 1
[5] = tested on: MAPKAPK2; set-up: species or system human, MV4-11 + K-562 + COLO205 + SK-N-BE2 + OVCAR-8; details: read-out: apparent Kd; compound concentrations: 100 nM and 1000 nM (sheet 'Samples'), CATDS: 6.9663188807488702E-2; n = 1
[6] = tested on: PIK3CA; set-up: species or system human, MV4-11 + K-562 + COLO205 + SK-N-BE2 + OVCAR-8; details: read-out: apparent Kd; compound concentrations: 100 nM and 1000 nM (sheet 'Samples'), CATDS: 0.12114887477335; n = 1
[7] = tested on: PIK3CD; set-up: species or system human, MV4-11 + K-562 + COLO205 + SK-N-BE2 + OVCAR-8; details: read-out: apparent Kd; compound concentrations: 100 nM and 1000 nM (sheet 'Samples'), CATDS: 0.31843258690153697; n = 1
[8] = tested on: PIK3CG; set-up: species or system human, MV4-11 + K-562 + COLO205 + SK-N-BE2 + OVCAR-8; details: read-out: apparent Kd; compound concentrations: 100 nM and 1000 nM (sheet 'Samples'), CATDS: 8.4802846120227496E-2; n = 1
[9] = tested on: RIPK2; set-up: species or system human, MV4-11 + K-562 + COLO205 + SK-N-BE2 + OVCAR-8; details: read-out: apparent Kd; compound concentrations: 100 nM and 1000 nM (sheet 'Samples'), CATDS: 8.6500761240037902E-2; n = 1
[10] = tested on: RIPK3; set-up: species or system human, MV4-11 + K-562 + COLO205 + SK-N-BE2 + OVCAR-8; details: read-out: apparent Kd, compound concentrations: 100 nM and 1000 nM (sheet 'Samples'), n = 1
[11] = tested on: FLT3; set-up: species or system human, MV4-11 + K-562 + COLO205 + SK-N-BE2 + OVCAR-8; details: read-out: apparent Kd, n = 1
[12] = tested on: MAP2K5; set-up: species or system human, MV4-11 + K-562 + COLO205 + SK-N-BE2 + OVCAR-8; details: read-out: apparent Kd; compound concentrations:100 nM and 1000 nM (sheet 'Samples'); n = 1
[13] = tested on: SIK2; set-up: species or system human, MV4-11 + K-562 + COLO205 + SK-N-BE2 + OVCAR-8; details: read-out: apparent Kd; compound concentrations:100 nM and 1000 nM (sheet 'Samples'); n = 1
[14] = tested on: SIK3; set-up: species or system human, MV4-11 + K-562 + COLO205 + SK-N-BE2 + OVCAR-8; details: read-out: apparent Kd; compound concentrations:100 nM and 1000 nM (sheet 'Samples'); n = 1
[15] = tested on: ZAK; set-up: species or system human, MV4-11 + K-562 + COLO205 + SK-N-BE2 + OVCAR-8; details: read-out: apparent Kd; compound concentrations:100 nM and 1000 nM (sheet 'Samples'); n = 1
[16] = tested on: STK26; set-up: species or system human, MV4-11 + K-562 + COLO205 + SK-N-BE2 + OVCAR-8; details: read-out: apparent Kd; compound concentrations: 100 nM and 1000 nM (sheet 'Samples'), CATDS: 0.187537130117577; n = 1
[17] = tested on: TTK; set-up: species or system human, MV4-11 + K-562 + COLO205 + SK-N-BE2 + OVCAR-8; details: read-out: apparent Kd; compound concentrations: 100 nM and 1000 nM (sheet 'Samples'), CATDS: 0.15958246539429699; n = 1
[18] = tested on: TTN; set-up: species or system human, MV4-11 + K-562 + COLO205 + SK-N-BE2 + OVCAR-8; details: read-out: apparent Kd; compound concentrations: 100 nM and 1000 nM (sheet 'Samples'), CATDS: 0.25287309010543901; n = 1
[19] = tested on: FLT4; set-up: species or system human, MV4-11 + K-562 + COLO205 + SK-N-BE2 + OVCAR-8; details: read-out: apparent Kd; compound concentrations: 100 nM and 1000 nM (sheet 'Samples'), CATDS: 0.159173325469706; n = 1
[20] = tested on: PDGFRB; set-up: species or system human, MV4-11 + K-562 + COLO205 + SK-N-BE2 + OVCAR-8; details: read-out: apparent Kd, compound concentrations: 100 nM and 1000 nM (sheet 'Samples'), n = 1
[21] = tested on: PIP4K2C; set-up: species or system human, MV4-11 + K-562 + COLO205 + SK-N-BE2 + OVCAR-8; details: read-out: apparent Kd; compound concentrations: 100 nM and 1000 nM (sheet 'Samples'), CATDS: 0.16088368333560399; n = 1
[22] = target: Q6ZSR9 (human, UniProt Q6ZSR9); set-up: species or system MV4-11 + K-562 + COLO205 + SK-N-BE2 + OVCAR-8; details: read-out: apparent Kd; compound concentrations: 100 nM and 1000 nM (sheet 'Samples'), CATDS: 0.15174967066440201; n = 1
Chain of Q6ZSR9 (Q6ZSR9 whole entry, looked up): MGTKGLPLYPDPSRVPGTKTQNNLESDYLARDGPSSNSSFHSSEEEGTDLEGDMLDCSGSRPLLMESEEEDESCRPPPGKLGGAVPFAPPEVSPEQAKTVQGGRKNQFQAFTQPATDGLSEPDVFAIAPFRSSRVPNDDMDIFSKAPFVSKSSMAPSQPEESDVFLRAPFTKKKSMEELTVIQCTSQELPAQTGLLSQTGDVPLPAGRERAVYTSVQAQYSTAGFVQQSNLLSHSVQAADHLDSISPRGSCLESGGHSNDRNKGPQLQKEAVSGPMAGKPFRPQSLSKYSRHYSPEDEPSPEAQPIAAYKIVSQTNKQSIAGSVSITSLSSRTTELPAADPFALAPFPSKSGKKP

[23] = tested on: JAK2; set-up: species or system human, MV4-11 + K-562 + COLO205 + SK-N-BE2 + OVCAR-8; details: read-out: apparent Kd; compound concentrations: 100 nM and 1000 nM (sheet 'Samples'), CATDS: 0.29115403437322901; n = 1
[24] = compound concentrations:100 nM and 1000 nM (sheet 'Samples')

Structure (SMILES): COc1cc2ncnc(Nc3ccc(F)c(Cl)c3)c2cc1O[C@H]1CC[C@H](N)CC1 [BIBW3133BS]
- potency estimated from few doses [1]: 0.0486 µM
- potency estimated from few doses [2]: 0.67 µM
- potency estimated from few doses [3]: 0.508 µM
- potency estimated from few doses ([4]; compound concentrations: 100 nM and 1000 nM (sheet 'Samples'), CATDS: 7.6130935509039099E-2): 0.922 µM
- potency estimated from few doses [5]: 1.27 µM
- potency estimated from few doses [6]: 0.273 µM
- potency estimated from few doses [7]: 0.0468 µM
- potency estimated from few doses [8]: 0.66 µM
- potency estimated from few doses [9]: 0.624 µM
- potency estimated from few doses ([10]; CATDS: 8.3491494498952795E-2): 0.691 µM

Structure (SMILES): CCS(=O)(=O)c1ccc(OC)c(Nc2ncc(-c3cccc(OC)c3)o2)c1 [GW580509X]
- potency estimated from few doses [11, 24]: 1.13 µM

Structure (SMILES): CNS(=O)(=O)c1ccc(N(C)C)c(Nc2ncnc3cc(OC)c(OC)cc23)c1 [GSK114]
- potency estimated from few doses [4, 24]: 0.0281 µM
- potency estimated from few doses [12]: 0.0127 µM
- potency estimated from few doses [13]: 0.639 µM
- potency estimated from few doses [14]: 1.35 µM
- potency estimated from few doses [15]: 0.646 µM

Structure (SMILES): Nc1ncnc2c1ncn2-c1ccc(Cl)cc1 [AH2635]
- potency estimated from few doses ([11]; compound concentrations: 100 nM and 1000 nM (sheet 'Samples'), CATDS: 1): 1.61 µM

Structure (SMILES): Cc1ccc2c(c1)/C(=N/Nc1ccc(S(N)(=O)=O)cc1)C(=O)N2 [GW275944X]
- potency estimated from few doses ([11]; compound concentrations: 100 nM and 1000 nM (sheet 'Samples'), CATDS: 0.260396984763757): 0.809 µM
- potency estimated from few doses ([10]; CATDS: 0.17836354308348701): 1.7 µM
- potency estimated from few doses [16]: 1.52 µM
- potency estimated from few doses [17]: 2.27 µM
- potency estimated from few doses [18]: 0.851 µM

Structure (SMILES): COc1cc(Nc2ncc(-c3ccccc3)o2)cc(OC)c1OC [GW627512B]
- potency estimated from few doses ([11]; compound concentrations: 100 nM and 1000 nM (sheet 'Samples'), CATDS: 0.90210431278154302): 0.0202 µM
- potency estimated from few doses [19]: 1.85 µM
- potency estimated from few doses ([20]; CATDS: 0.20817935834978499): 0.858 µM
- potency estimated from few doses [21]: 1.79 µM
- potency estimated from few doses [22]: 2.17 µM

Structure (SMILES): COc1ccccc1Nc1ncc(-c2ccccc2)o1.Cl [GW577921A]
- potency estimated from few doses ([11]; compound concentrations: 100 nM and 1000 nM (sheet 'Samples'), CATDS: 0.90882717599339502): 0.0143 µM
- potency estimated from few doses [23]: 0.37 µM
- potency estimated from few doses ([20]; CATDS: 0.22396051882089299): 1.08 µM
